Experiments:
Assay in all cases: log2 ratio of Biotin-Ahx-Ub-VS probe labelling (fragment/DMSO); higher = less target engagement (more negative = stronger competition), active = hit call of the paper (q ≤ 0.05, log2 ratio ≤ -1)
Settings in all cases: compound concentration: 200 uM; treatment time: 3 h
USP34 = USP34 (UniProt Q70CQ2)
Procedure, shortened: (§1)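 HEK293T lysate, 495 µg per sample in Tris/CHAPS/IGEPAL buffer with protease inhibitors, was treated in triplicate with fragment at 200 µM or vehicle for 3 h and then with Biotin-Ahx-Ub-VS at 0.5 µM final for 1 h. Labelled DUBs were NeutrAvidin-enriched, digested with LysC and trypsin, and run by diaPASEF LC-MS/MS. Spectronaut label-free quantities were global-median-normalised, and values are average log2 fragment/vehicle ratios by unpaired t-test on proteins with ≥2 unique peptides.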

USP36 = biological target: T1, USP36 (UniProt Q9P275)
T1 sequence (whole entry): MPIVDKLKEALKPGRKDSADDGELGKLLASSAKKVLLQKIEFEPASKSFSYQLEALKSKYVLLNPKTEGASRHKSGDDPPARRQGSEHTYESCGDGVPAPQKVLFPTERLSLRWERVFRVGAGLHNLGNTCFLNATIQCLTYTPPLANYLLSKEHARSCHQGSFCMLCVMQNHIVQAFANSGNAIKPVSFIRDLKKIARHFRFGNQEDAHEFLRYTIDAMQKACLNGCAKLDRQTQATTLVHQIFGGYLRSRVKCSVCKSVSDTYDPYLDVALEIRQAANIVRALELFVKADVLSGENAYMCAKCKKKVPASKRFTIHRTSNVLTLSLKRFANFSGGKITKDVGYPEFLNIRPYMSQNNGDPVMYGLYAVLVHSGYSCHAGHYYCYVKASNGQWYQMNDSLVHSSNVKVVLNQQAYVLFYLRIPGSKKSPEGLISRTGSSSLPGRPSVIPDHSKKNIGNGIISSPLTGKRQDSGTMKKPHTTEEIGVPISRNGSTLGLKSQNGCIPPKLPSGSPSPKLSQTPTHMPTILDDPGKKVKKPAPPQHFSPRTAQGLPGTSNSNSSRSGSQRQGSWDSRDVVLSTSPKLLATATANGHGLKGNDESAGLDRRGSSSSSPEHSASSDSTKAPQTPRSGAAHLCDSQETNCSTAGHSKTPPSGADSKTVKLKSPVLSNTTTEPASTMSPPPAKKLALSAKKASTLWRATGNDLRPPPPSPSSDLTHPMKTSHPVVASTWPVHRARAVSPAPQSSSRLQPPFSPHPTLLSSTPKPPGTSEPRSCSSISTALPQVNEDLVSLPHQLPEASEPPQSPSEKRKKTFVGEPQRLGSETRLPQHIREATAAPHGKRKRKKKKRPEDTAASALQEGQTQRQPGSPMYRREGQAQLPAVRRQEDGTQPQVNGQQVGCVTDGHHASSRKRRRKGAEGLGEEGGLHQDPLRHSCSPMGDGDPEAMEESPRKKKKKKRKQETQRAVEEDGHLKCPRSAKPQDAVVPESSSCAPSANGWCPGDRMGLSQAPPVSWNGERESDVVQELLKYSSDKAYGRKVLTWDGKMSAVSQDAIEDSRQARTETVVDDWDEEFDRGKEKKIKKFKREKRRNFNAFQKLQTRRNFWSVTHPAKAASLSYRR
Procedure, shortened: as §1

USP38 = biological target: T2, USP38 (UniProt Q8NB14)
T2 sequence (whole entry): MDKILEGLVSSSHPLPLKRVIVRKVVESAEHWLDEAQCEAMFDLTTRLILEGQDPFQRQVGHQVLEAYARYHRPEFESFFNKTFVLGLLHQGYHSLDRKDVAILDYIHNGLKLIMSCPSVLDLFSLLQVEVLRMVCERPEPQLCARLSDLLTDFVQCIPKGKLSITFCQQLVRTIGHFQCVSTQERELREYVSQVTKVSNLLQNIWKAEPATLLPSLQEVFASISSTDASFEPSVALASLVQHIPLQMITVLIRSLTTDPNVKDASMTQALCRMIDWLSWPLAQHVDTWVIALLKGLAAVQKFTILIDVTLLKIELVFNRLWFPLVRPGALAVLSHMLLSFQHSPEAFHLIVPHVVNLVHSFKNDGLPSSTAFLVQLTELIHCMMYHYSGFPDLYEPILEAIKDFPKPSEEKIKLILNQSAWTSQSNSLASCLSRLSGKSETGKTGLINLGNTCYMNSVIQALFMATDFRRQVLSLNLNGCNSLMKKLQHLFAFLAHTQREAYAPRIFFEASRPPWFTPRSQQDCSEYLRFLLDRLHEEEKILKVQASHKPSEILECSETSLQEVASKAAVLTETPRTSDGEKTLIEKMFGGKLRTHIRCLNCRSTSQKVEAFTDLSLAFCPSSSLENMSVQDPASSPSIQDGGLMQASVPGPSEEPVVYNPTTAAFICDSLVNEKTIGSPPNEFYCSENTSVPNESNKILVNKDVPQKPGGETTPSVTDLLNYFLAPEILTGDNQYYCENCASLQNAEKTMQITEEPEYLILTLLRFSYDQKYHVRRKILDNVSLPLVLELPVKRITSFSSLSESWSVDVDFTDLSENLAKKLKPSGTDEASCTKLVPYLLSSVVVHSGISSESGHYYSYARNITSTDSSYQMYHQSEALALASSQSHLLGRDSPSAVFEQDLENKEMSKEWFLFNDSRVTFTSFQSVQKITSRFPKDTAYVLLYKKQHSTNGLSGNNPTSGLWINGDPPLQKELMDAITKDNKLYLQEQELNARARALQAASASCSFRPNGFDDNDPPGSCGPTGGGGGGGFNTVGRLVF
Procedure, shortened: as §1

USP39 = biological target: T3, USP39 (UniProt Q53GS9)
T3 sequence (whole entry): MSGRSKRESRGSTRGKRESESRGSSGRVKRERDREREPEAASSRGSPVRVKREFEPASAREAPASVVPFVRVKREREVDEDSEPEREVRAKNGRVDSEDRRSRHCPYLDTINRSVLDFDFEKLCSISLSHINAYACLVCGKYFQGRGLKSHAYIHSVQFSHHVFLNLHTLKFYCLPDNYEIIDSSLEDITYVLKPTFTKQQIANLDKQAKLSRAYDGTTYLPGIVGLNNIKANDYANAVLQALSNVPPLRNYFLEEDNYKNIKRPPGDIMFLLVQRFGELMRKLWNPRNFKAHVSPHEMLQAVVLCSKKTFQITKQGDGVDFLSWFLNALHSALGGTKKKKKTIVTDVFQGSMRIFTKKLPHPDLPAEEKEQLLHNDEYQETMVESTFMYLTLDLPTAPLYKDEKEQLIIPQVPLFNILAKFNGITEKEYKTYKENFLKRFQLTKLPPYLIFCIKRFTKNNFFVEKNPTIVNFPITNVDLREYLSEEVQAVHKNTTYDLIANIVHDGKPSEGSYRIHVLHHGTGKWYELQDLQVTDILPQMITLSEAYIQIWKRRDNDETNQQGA
Procedure, shortened: as §1

USP4 = biological target: T4, USP4 (UniProt Q13107)
T4 sequence (whole entry): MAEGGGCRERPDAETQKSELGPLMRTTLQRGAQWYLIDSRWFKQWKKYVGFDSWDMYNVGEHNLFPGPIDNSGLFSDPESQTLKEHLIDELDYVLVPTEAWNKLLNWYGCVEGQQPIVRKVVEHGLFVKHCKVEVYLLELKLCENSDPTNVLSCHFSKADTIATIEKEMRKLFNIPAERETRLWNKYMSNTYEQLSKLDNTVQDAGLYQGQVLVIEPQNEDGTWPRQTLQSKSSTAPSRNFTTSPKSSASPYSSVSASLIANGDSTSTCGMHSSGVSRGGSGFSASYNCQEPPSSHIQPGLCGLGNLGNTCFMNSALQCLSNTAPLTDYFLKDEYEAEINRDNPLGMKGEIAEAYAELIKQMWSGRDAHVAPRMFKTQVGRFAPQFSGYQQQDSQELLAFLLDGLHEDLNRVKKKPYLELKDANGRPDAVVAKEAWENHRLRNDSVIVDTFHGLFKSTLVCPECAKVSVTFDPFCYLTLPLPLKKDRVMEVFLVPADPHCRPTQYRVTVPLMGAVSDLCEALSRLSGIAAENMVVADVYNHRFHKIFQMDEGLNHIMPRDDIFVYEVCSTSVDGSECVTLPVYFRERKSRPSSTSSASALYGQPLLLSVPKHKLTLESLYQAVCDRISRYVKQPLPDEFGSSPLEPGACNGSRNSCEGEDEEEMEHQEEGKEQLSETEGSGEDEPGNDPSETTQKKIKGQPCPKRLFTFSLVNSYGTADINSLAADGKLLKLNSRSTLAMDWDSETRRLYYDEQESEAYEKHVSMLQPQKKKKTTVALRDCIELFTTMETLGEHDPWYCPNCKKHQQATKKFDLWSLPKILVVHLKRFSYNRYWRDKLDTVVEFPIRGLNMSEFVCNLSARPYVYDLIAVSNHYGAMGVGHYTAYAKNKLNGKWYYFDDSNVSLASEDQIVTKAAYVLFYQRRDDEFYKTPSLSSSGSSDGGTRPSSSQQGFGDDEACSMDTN
Procedure, shortened: as §1

Measured: log2 ratio of Biotin-Ahx-Ub-VS probe labelling

Sequence of USP34 (Q70CQ2 whole entry, the tested form may be a part): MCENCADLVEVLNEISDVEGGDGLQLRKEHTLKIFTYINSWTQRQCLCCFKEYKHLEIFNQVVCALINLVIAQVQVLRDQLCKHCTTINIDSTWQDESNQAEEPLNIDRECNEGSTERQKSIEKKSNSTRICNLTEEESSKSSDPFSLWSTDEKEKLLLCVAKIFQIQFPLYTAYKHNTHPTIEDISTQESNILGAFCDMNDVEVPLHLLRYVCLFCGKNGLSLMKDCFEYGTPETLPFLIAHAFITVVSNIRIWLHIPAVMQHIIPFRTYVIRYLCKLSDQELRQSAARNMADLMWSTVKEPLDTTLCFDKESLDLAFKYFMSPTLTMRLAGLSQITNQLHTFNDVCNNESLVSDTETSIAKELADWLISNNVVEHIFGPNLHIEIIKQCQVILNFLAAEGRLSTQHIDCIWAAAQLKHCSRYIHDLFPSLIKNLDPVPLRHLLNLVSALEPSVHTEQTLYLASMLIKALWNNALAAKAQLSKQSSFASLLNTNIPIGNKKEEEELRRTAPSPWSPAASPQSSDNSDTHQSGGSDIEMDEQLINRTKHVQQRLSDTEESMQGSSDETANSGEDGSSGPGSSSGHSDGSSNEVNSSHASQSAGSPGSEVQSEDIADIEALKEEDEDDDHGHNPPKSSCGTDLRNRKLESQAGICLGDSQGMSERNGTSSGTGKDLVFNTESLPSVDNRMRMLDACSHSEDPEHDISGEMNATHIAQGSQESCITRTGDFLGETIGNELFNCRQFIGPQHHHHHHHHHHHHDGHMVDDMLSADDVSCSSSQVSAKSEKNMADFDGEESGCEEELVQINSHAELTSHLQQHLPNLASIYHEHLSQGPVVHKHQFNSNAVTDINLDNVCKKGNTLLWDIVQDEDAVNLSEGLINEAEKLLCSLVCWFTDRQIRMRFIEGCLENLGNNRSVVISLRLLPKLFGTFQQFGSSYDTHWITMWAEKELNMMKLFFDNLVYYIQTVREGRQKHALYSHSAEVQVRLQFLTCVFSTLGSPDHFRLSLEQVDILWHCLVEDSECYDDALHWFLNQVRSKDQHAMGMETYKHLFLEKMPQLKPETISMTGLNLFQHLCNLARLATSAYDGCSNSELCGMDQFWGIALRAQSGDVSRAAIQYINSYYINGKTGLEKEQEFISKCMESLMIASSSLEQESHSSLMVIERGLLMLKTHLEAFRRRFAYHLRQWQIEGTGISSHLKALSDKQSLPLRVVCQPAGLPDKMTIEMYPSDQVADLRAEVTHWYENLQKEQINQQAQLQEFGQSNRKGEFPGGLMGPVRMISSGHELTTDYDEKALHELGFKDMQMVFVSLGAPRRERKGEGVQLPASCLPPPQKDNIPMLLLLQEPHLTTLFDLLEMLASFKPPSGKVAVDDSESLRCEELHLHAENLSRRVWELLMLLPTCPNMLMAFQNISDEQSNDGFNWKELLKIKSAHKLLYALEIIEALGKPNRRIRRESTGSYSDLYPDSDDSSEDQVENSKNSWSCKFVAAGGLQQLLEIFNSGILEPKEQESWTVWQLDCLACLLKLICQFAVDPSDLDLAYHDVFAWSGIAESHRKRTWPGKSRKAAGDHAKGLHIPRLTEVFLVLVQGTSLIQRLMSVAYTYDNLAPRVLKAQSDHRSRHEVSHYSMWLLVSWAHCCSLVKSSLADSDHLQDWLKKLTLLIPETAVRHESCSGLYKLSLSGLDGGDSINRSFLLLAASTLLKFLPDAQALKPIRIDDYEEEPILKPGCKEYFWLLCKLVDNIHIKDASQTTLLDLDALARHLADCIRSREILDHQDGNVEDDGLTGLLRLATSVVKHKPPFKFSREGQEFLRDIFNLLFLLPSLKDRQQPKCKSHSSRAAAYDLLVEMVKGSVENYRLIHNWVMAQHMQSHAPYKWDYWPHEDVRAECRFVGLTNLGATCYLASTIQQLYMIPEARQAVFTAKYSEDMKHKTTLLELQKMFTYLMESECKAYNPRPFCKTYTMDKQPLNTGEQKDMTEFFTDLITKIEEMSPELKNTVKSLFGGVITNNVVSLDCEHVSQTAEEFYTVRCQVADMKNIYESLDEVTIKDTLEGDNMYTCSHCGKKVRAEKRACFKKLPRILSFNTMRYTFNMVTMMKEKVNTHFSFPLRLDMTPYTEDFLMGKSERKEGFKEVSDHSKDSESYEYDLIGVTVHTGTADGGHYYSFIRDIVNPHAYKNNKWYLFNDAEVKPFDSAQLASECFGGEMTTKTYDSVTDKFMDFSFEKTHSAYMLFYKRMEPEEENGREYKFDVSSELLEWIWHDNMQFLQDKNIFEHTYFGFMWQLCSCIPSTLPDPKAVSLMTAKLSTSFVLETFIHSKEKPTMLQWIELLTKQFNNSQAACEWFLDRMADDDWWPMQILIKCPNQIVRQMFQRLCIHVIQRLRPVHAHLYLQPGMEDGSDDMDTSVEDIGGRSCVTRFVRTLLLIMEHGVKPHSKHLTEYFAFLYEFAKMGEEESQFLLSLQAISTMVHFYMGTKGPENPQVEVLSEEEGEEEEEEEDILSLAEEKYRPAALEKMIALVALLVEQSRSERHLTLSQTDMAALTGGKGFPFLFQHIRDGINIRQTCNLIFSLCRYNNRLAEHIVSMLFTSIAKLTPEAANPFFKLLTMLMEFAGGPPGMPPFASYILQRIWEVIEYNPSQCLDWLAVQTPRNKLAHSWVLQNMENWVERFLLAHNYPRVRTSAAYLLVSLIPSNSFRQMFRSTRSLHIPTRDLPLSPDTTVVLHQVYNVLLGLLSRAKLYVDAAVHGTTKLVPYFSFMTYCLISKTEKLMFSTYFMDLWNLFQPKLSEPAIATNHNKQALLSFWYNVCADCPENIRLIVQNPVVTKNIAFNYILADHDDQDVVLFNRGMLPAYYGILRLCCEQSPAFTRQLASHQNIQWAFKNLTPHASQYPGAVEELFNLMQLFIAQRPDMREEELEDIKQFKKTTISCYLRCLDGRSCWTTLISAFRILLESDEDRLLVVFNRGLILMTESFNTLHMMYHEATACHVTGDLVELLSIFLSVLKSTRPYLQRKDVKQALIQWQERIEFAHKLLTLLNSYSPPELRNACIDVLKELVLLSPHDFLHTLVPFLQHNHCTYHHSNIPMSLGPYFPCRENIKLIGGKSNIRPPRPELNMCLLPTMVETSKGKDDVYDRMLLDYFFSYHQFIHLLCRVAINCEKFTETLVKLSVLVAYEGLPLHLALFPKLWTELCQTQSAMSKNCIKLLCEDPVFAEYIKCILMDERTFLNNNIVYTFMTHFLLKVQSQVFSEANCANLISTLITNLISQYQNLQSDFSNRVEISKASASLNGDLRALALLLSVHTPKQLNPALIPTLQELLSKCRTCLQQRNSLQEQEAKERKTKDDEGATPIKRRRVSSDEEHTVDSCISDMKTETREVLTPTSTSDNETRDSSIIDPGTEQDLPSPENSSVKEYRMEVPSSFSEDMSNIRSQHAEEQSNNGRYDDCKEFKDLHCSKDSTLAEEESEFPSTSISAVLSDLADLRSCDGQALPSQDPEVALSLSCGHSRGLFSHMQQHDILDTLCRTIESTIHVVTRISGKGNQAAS

CCN(C(=O)CCl)C1CCCCC1
inactive: USP34 -0.106 | USP36 -0.191 | USP38 0.143 | USP39 0.059 | USP4 0.182

Source: the supplement of paper PMC11732987, “Enantioselective OTUD7B fragment discovery through chemoproteomics screening and high-throughput optimisation” (Communications Chemistry, 2025)
